# Experimental data reported in the supplement of paper PMC9135407.
# “And” between values parts separate entries of the source, which are not always exact repeats. Identical values can stand only once. Counter-ions that a name gives are not always drawn. About 620 (11%) of roughly 5,800 compounds showed activity. Shown is part of a subset that was picked to be rich in actives. A number with no mark means an inactive call.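 Rule for the calls: active = score above a cut-off or among the top three wells of a plate; in these data no inactive exceeds 0.85.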
# Tested on: primary human hepatic stellate cells (donor 1)
# Assay: scaled lipid accumulation score (0 = DMSO-like, 1 = nortriptyline-like); higher = stronger HSC inactivation (lipid re-accumulation), active = hit call of the paper
# Conditions: 48 h
# [1] = library stock concentration: 10 mM
# [2] = library stock concentration: 5.9 mM
# [3] = library stock concentration: 1 mM
# [4] = library stock concentration: 3.33 mM
structure (smiles),measurement,setting,value
"CC(N)Cc1cccc(C(F)(F)F)c1 (single isomer, unassigned; (+)) [(+)-Norfenfluramine hydrochloride]",scaled lipid accumulation score,[1],0.072
CC(=O)[O][Hg][c]1ccccc1 [Phenylmercuric acetate],scaled lipid accumulation score,[2],0.512
same,scaled lipid accumulation score,[1],0.358
O=[N+]([O-])OCC(CO[N+](=O)[O-])O[N+](=O)[O-] [Nitroglycerin],scaled lipid accumulation score,library stock concentration: 8.8 mM,0.395
CCCCC/C=C\C/C=C\C/C=C\C/C=C\CCCC(=O)NCCc1ccc(O)c(O)c1 [N-Arachidonoyl Dopamine],scaled lipid accumulation score,[3],≤ 0
CCCCC/C=C\C/C=C\C/C=C\C/C=C\CCCC(=O)N[C@H](C)COP(=O)(O)O [R-1 Methanandamide Phosphate],scaled lipid accumulation score,[3],≤ 0
Cc1[nH]c2ccc(Cl)cc2c1C1=CCNCC1.Cl,scaled lipid accumulation score,[1],1.1 (active)
C#CCOC(=O)C1=CCCN(C)C1 [Arecaidine propargyl ester tosylate],scaled lipid accumulation score,[1],≤ 0
C#CCOC(=O)C1=CCCN(C)C1 [Arecaidine propargyl ester hydrobromide],scaled lipid accumulation score,[1],≤ 0
C[C@]12CCC(=O)C=C1CC[C@@H]1[C@@H]2CC[C@@]2(C)[C@H]1CC[C@]2(C)O [Methyltestosterone],scaled lipid accumulation score,[1],0.073
COc1ccc2[nH]c3c(c2c1)CCN=C3C [Methoxy-6-harmalan],scaled lipid accumulation score,,0.039
COc1ccc2c(c1)[nH]c1c(C)nccc12 [Harmine] [listing 1 of 2 here],scaled lipid accumulation score,library stock concentration: 9.4 mM,0.851 (active)
Cc1nccc2c1[nH]c1ccccc12 [Harmane],scaled lipid accumulation score,[1],0.671
Cc1nccc2c1[nH]c1ccccc12 [Harmane hydrochloride],scaled lipid accumulation score,,0.089
COc1ccc2c(c1)[nH]c1c(C)nccc12.Cl [Harmine hydrochloride],scaled lipid accumulation score,,0.89 (active)
COc1ccc2c(c1)[nH]c1c(C)nccc12 [Harmine] [listing 2 of 2 here],scaled lipid accumulation score,[3],0.141
same,scaled lipid accumulation score,[1],0.762
Cc1nccc2c1[nH]c1cc(O)ccc12 [Harmol hydrochloride],scaled lipid accumulation score,[1],≤ 0
Cc1onc(O)c1C[C@H](N)C(=O)O,scaled lipid accumulation score,[1],≤ 0
CCCCC/C=C\C/C=C\C/C=C\C/C=C\CCCC(=O)Nc1ccc([N+](=O)[O-])cc1 [Arachidonoyl p-Nitroaniline],scaled lipid accumulation score,[3],≤ 0
c1cc2ccc(N3CCNCC3)cc2cn1 [7-piperazin-1-yl-Isoquinoline (hydrochloride)],scaled lipid accumulation score,[3],≤ 0
CCN1CCN(C(=O)Cc2ccc(Nc3ncc(F)c(Nc4ccc(C(=O)Nc5ccccc5Cl)cc4)n3)cc2)CC1 [Aurora A Inhibitor I] [listing 1 of 2 here],scaled lipid accumulation score,[1],1.24 (active)
CCN1CCN(C(=O)Cc2ccc(Nc3ncc(F)c(Nc4ccc(C(=O)Nc5ccccc5Cl)cc4)n3)cc2)CC1 [Aurora A Inhibitor I] [listing 2 of 2 here],scaled lipid accumulation score,[4],0.402
CCN1CCN(C(=O)Cc2ccc(Nc3ncc(F)c(Nc4ccc(C(=O)Nc5ccccc5Cl)cc4)n3)cc2)CC1,scaled lipid accumulation score,library stock concentration: 80 uM,≤ 0
same,scaled lipid accumulation score,library stock concentration: 400 uM,≤ 0
same,scaled lipid accumulation score,library stock concentration: 2 mM,0.676
same,scaled lipid accumulation score,[1],0.801
"NC(Cn1oc(=O)[nH]c1=O)C(=O)O (single isomer, unassigned; (+)) [(+)-Quisqualic acid]",scaled lipid accumulation score,[1],≤ 0
CC[C@@H](CO)NC(=O)[C@@H]1C=C2c3cccc4c3c(cn4C)C[C@H]2N(C)C1 [Methysergide maleate],scaled lipid accumulation score,[1],0.458 and 0.048
CN1C[C@H](CNC(=O)OCc2ccccc2)C[C@@H]2c3cccc4c3c(cn4C)C[C@H]21 [Metergoline] [listing 1 of 3 here],scaled lipid accumulation score,[1],0.653
CO[C@]12C[C@@H](COC(=O)c3cncc(Br)c3)CN(C)[C@@H]1Cc1cn(C)c3cccc2c13 [Nicergoline],scaled lipid accumulation score,,≤ 0
same,scaled lipid accumulation score,[1],0.682 and 0.399
CC[C@@H](CO)NC(=O)[C@@H]1C=C2c3cccc4c3c(cn4C)C[C@H]2N(C)C1 [Methysergide],scaled lipid accumulation score,library stock concentration: 5.7 mM,≤ 0
CN1C[C@H](CNC(=O)OCc2ccccc2)C[C@@H]2c3cccc4c3c(cn4C)C[C@H]21 [Metergoline] [listing 2 of 3 here],scaled lipid accumulation score,,1.06 (active)
CN1C[C@H](CNC(=O)OCc2ccccc2)C[C@@H]2c3cccc4c3c(cn4C)C[C@H]21 [Metergoline] [listing 3 of 3 here],scaled lipid accumulation score,[1],0.893 (active)
CN1CC(CNC(=O)OCc2ccccc2)C[C@H]2c3cccc4c3c(cn4C)CC21 (stereo not given in full) [Metergoline],scaled lipid accumulation score,[1],1.05 (active)
CCOC(=O)CN1C(=O)CC(C[C@@H](O)C2C[C@@H](C)C[C@H](C)C2=O)CC1=O (stereo not given in full) [Cycloheximide-N-ethylethanoate],scaled lipid accumulation score,library stock concentration: 13.6 mM,≤ -0.021
Cc1cc([C@@H]2CCCN2C)on1 [ABT-418 hydrochloride],scaled lipid accumulation score,[1],≤ 0
CCOc1ccccc1-n1c(C(C)N2CCN(C(=O)COc3ccc(Cl)cc3)CC2)nc2ccccc2c1=O (stereo not given) [Erastin],scaled lipid accumulation score,[4],≤ -0.009
same,scaled lipid accumulation score,[1],0.473
"C[N+]1(C)CCc2cc3c(cc2C1C1OC(=O)c2c1ccc1c2OCO1)OCO3 (single isomer, unassigned; (-)) [(-)-Bicuculline methobromide]",scaled lipid accumulation score,[1],≤ 0
O=C(O)/C=C/CO [trans-4-Hydroxycrotonic acid],scaled lipid accumulation score,[1],0.003
CCCCCCCC/C=C\CCCCCCCC(=O)Nc1ccccc1 [Oleyl Anilide],scaled lipid accumulation score,[3],0.024
CS(=O)(=O)Nc1ccc(Cc2noc(-c3ccc4[nH]cc(CCN)c4c3)n2)cc1,scaled lipid accumulation score,[1],≤ 0
COc1ccc(C(=O)c2c(C)n(CCN3CCOCC3)c3ccccc23)cc1 [Pravadoline],scaled lipid accumulation score,library stock concentration: 5.3 mM,≤ -0.006
COc1ccc(CCN2CCC(Nc3nc4ccccc4n3Cc3ccc(F)cc3)CC2)cc1 [Astemizole] [listing 1 of 3 here],scaled lipid accumulation score,[1],0.907 (active)
COc1ccc(CCN2CCC(Nc3nc4ccccc4n3Cc3ccc(F)cc3)CC2)cc1 [Astemizole] [listing 2 of 3 here],scaled lipid accumulation score,library stock concentration: 4.4 mM,0.824 and 0.409
same,scaled lipid accumulation score,[1],0.475
COc1ccc(CCN2CCC(Nc3nc4ccccc4n3Cc3ccc(F)cc3)CC2)cc1 [Astemizole] [listing 3 of 3 here],scaled lipid accumulation score,,1 (active)
CC(=O)N[C@H]1[C@@H](O[C@@H]2O[C@H](CC(O)[C@H]3O[C@@H](n4ccc(=O)[nH]c4=O)[C@H](O)[C@@H]3O)[C@H](O)[C@H](O)[C@H]2NC(=O)/C=C/CC(C)C)O[C@H](CO)[C@@H](N)[C@@H]1O (stereo not given in full) [Tunicamycin],scaled lipid accumulation score,library stock concentration: 7 mM,0.058
CN1CC[C@@]2(C)c3cc(OC(=O)Nc4ccccc4)ccc3N(C)[C@@H]12 [Phenserine],scaled lipid accumulation score,[1],0.339
NCCc1ccccn1,scaled lipid accumulation score,[1],≤ 0
CCCCCCC(=O)CCCCCC/C=C/C[C@@H](O)[C@H](O)[C@@](N)(CO)C(=O)O [Myriocin],scaled lipid accumulation score,[3],0.023
O[C@H]1[C@H]2[C@H](O)CCCN2C[C@H]1O [swainsonine],scaled lipid accumulation score,library stock concentration: 28.9 mM,0.01
"Cl.Clc1ccc(N2CCN(Cc3c[nH]c4ncccc34)CC2)cc1 [L-745,870 hydrochloride]",scaled lipid accumulation score,[1],0.902 (active)
"Clc1ccc(N2CCN(Cc3c[nH]c4ncccc34)CC2)cc1 [L-745,870 trihydrochloride]",scaled lipid accumulation score,[1],0.37
CC1=CC(=O)C2=C(C)C[C@H](O)[C@@H]3[C@H](OC(=O)[C@H]3C)[C@H]12 [Austricine hydrate],scaled lipid accumulation score,,≤ 0
CCCCC[C@@H](/C=C/C=C\CCCCCCCC(=O)O)OO,scaled lipid accumulation score,library stock concentration: 100 uM,≤ -0.021
CO[C@@H]1C=C2CCN(C)[C@@H]2C2c3cc4c(cc3C(=O)OC21)OCO4 (stereo not given in full) [Ungerine nitrate],scaled lipid accumulation score,,≤ 0
CCCCCCC(=O)O[C@H]1CC[C@H]2[C@@H]3CC(=O)C4=CC(=O)CC[C@]4(C)[C@H]3CC[C@]12C [6-keto Testosterone Enanthate],scaled lipid accumulation score,[3],0.048
O=C1Nc2ccc(Cl)cc2C(c2ccccc2Cl)=NC1O (stereo not given) [Lorazepam],scaled lipid accumulation score,[1],≤ 0
Oc1ccc2c3c1O[C@H]1c4[nH]c5ccccc5c4C[C@@]4(O)[C@@H](C2)N(CC2CC2)CC[C@]314 [Naltrindole],scaled lipid accumulation score,[1],0.713
Cl.Oc1ccc2c3c1O[C@H]1c4[nH]c5ccccc5c4C[C@@]4(O)C(C2)N(CC2CC2)CCC314 (stereo not given in full) [Naltrindole hydrochloride],scaled lipid accumulation score,[1],1.1 (active)
Oc1ccc2c3c1O[C@H]1c4[nH]c5ccccc5c4C[C@@]4(O)[C@@H](C2)N(CC2CC2)CC[C@]314 [Naltrindole HCl],scaled lipid accumulation score,library stock concentration: 4.8 mM,0.264
O=C(O)/C=C\C(=O)O.O=C1/C(=C/c2ccccc2)C[C@@]2(O)C3Cc4ccc(O)c5c4[C@@]2(CCN3CC2CC2)[C@H]1O5 [BNTX maleate],scaled lipid accumulation score,[1],0.851 (active)
Cl.Oc1ccc2c3c1O[C@H]1c4[nH]c5ccccc5c4C[C@@]4(O)C(C2)N(CC2CC2)CC[C@]314 [Naltrindole hydrochloride],scaled lipid accumulation score,[1],1.33 (active)
C=C(C)CN1CC[C@@]23c4c5ccc(O)c4O[C@H]2c2[nH]c4ccccc4c2C[C@]3(O)C1C5 [SDM25N hydrochloride],scaled lipid accumulation score,[1],0.625
O=C1CC[C@@]2(O)[C@H]3Cc4ccc(O)c5c4[C@@]2(CCN3CC2CC2)[C@H]1O5 [Naltrexone hydrochloride],scaled lipid accumulation score,[2],0.019
same,scaled lipid accumulation score,[1],≤ -0.045 and ≤ -0.027
O=C1CC[C@@]2(O)[C@H]3Cc4ccc(O)c5c4[C@@]2(CCN3CC2CC2)[C@H]1O5 [Naltrexone HCl],scaled lipid accumulation score,[4],≤ 0
same,scaled lipid accumulation score,[2],≤ -0.006
same,scaled lipid accumulation score,[1],0.025
O=C1CC[C@@]2(O)[C@H]3Cc4ccc(O)c5c4[C@@]2(CCN3CC2CC2)[C@H]1O5 [Naltrexone hydrochloride dihydrate],scaled lipid accumulation score,,≤ 0
O=C1/C(=C/c2ccccc2)C[C@@]2(O)[C@H]3Cc4ccc(O)c5c4[C@@]2(CCN3CC2CC2)[C@H]1O5 [BNTX maleate salt hydrate],scaled lipid accumulation score,[1],≤ -0.006
Oc1ccc2c3c1O[C@H]1c4[nH]c5c(c4C[C@@]4(O)[C@@H](C2)N(CC2CC2)CC[C@]314)C[C@@]1(O)[C@H]2Cc3ccc(O)c4c3[C@@]1(CCN2CC1CC1)[C@H]5O4 [nor-Binaltorphimine dihydrochloride],scaled lipid accumulation score,[1],≤ -0.055 and ≤ 0
